Compound activity (PubChem)
The sample as a whole holds a higher share of hits than the screen did.
Giardia FBPA inh: blocks Giardia fructose-bisphosphate aldolase activity; actives 0.71% (n = 290,000); A8B2U2; Potency, µM (titrated, usually from 59.6 µM), usual class: inhibitors; purified Giardia FBPA; note: nearly all actives have a fitted effect of over 55% in size
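Giardia FBPA (40 nM reagent) was preincubated 10 min at RT with compound (up to 57.5 uM final), then substrate plus GAPDH/TPI/NAD/arsenate coupling system with diaphorase/resazurin was added; resorufin fluorescence (525/598 nm) was read after 20 min.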
Cycloheximide cs: affects cycloheximide protein synthesis inhibition readout, counter-screen. cell reporter, cycloheximide protein synthesis inhibition counterscreen. max response, %. actives 12% (n = 300,000); in the data active = max response mostly above about 13%, no sharp cut-off; inactive = mostly below about 14%; note: read at 38.3 µM for the half of the compounds with a filed dose
TbPYK inhibitor: T. brucei pyruvate kinase inhibition; AID 624173; Potency, µM (titrated, usually from 76.8 µM), most hits filed as inhibitors; TbPYK enzyme, Kinase-Glo Plus ATP luminescence, 45 min; actives 0.12% (n = 410,000); note: nearly all actives have a fitted effect of over 50% in size
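T. brucei PYK with substrate was exposed to pin-transferred compounds across a concentration series, then started with 130 uM ADP (final). After 45 min at room temperature, Kinase-Glo Plus luminescence was read, normalized and curve-fitted.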
Shiga toxin inh: blocks Shiga toxin action in Vero cells; inhibition, % at 38.7 µM; Vero cells, Shiga toxin protein synthesis inhibition reporter; actives 9.2% (n = 290,000); in the data active = inhibition mostly above about 28%, no sharp cut-off; inactive = mostly below about 43%
LmPK inhibitor: blocks Leishmania mexicana pyruvate kinase activity; Q27686; purified LmPK, Kinase-Glo ATP luminescence, 1 h; Potency, µM (doses to about 57.5 µM), actives largely listed as inhibitors; actives 0.37% (n = 290,000)
Target sequence (Q27686 whole entry, looked up): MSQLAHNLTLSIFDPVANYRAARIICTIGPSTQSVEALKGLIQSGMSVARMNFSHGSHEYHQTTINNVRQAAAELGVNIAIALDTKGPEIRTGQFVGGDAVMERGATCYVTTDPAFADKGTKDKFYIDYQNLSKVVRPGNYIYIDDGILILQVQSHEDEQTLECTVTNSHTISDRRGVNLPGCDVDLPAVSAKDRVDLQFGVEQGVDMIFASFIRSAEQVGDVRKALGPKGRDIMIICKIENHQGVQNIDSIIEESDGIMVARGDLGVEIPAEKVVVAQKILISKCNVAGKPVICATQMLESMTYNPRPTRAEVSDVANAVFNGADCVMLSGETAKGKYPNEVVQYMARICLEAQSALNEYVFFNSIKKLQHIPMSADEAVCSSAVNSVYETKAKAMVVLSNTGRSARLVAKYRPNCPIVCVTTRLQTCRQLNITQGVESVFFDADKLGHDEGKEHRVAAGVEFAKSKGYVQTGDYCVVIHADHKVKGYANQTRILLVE
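Purified LmPK (0.1 nM) converted ADP (0.1 mM) to ATP with PEP (0.5 mM) in imidazole buffer pH 7.2 with KCl and MgCl2, 1 h at room temperature. ATP was read by Kinase-Glo luminescence; data normalized to uninhibited and no-enzyme controls.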
RE007 growth inh: less growth of the S. pombe RE007 Vpr strain | Potency, µM (titrated, usually from 92.2 µM), usual class: inhibitors | S. pombe RE007 Vpr strain, BacTiter-Glo ATP luminescence, 24 h | AID 651644 | actives 0.21% (n = 360,000); active = well fitted falling curve with a large enough effect; inconclusive = small, poorly fitted or top-dose-only effect; inactive = no such curve, though single readings can be large or run the other way; note: nearly all actives have a fitted effect of over 50% in size
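Fission yeast RE007 carrying one integrated HIV-1 vpr copy, seeded at OD 0.01 in PMG+AL medium with 23 nL pinned compound. Grown 24 h at 30 degrees; viability read by BacTiter-Glo luminescence after 5 min.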
Of the large screens only hits and unclear results are named; the others gave an inactive call. Unless noted, calls come from the whole dose curve; as a rule, active = well fitted curve in the direction sought with a large enough effect; inconclusive = small, poorly fitted or top-dose-only effect, or another doubt; inactive = no such curve, though single readings can be large; an effect the other way counts as inactive or inconclusive.

CCOC(=O)c1cnc2c(ccc3ccccc32)c1Nc1ccc(N(C)C)cc1	none (no result: Giardia FBPA inh, Cycloheximide cs, Shiga toxin inh, LmPK inhibitor, RE007 growth inh)
Cc1nn(S(=O)(=O)c2ccc(C(C)C)cc2)c(C)c1S(=O)(=O)N1CCCCC1	none (no result: Giardia FBPA inh, Cycloheximide cs, Shiga toxin inh, LmPK inhibitor, RE007 growth inh)
O=C1CN(c2nc(-c3cccnc3)nc3scc(-c4ccccc4)c23)CCN1	Cycloheximide cs 19
CC(=O)N1N=C(c2ccccc2)CC1c1cn(C)c2ccccc12 (stereo not given)	Cycloheximide cs 52, Shiga toxin inh 115
O=C(COC(=O)c1cccnc1Cl)c1ccc(OC(F)F)cc1	LmPK inhibitor 16µM
CCNC(=O)c1ccc(CSc2ccc(Cl)cc2)cc1	Cycloheximide cs 34, Shiga toxin inh 55
CSc1ccccc1OCc1cc(C(=O)NCc2ccc(C)s2)no1	Cycloheximide cs 23, Shiga toxin inh 41
CCOC(=O)/C=C/C(=O)N1CCc2ccccc21	LmPK inhibitor inconclusive, RE007 growth inh inconclusive
Cc1csc2nc(COc3ccc(NC(=O)COc4ccc(F)cc4)cc3)cc(=O)n12	none (no result: Giardia FBPA inh, Cycloheximide cs, Shiga toxin inh, LmPK inhibitor, RE007 growth inh)
O=[N+]([O-])c1ccccc1OCCN1CCCC1	none
O=[N+]([O-])c1cc(-c2nc(-c3ccccc3)no2)ccc1NCCc1ccccc1	none (no result: Giardia FBPA inh, Cycloheximide cs, Shiga toxin inh, LmPK inhibitor, RE007 growth inh)
O=C(Nc1ccc2c(c1)Cc1ccccc1-2)c1ccco1	Cycloheximide cs 45.1, Shiga toxin inh 141.5
CCC(Sc1nc2ncccc2[nH]1)C(=O)Nc1ccccc1F (stereo not given)	none (no result: Giardia FBPA inh, Cycloheximide cs, Shiga toxin inh, LmPK inhibitor, RE007 growth inh)
CC(C)CN(C)C(=O)CCc1nnc(Cc2ccc(-c3ccccc3)cc2)o1	Cycloheximide cs 22
CCC(C)NC(=O)Cn1c(=O)n(Cc2ccc(C(=O)NCCCOC)cc2)c(=O)c2ccccc21 (stereo not given)	none (no result: Giardia FBPA inh, Cycloheximide cs, Shiga toxin inh, LmPK inhibitor, RE007 growth inh)
Cn1ncc(Br)c1C(=O)Nc1ccc(Br)cn1	none
CSc1ccc(CNc2ccccc2)cc1	Cycloheximide cs 29, Shiga toxin inh 61 (no result: TbPYK inhibitor, RE007 growth inh)
CCC(CC)c1nn2c(=O)cc(COc3ccc(NC(=O)c4ccc(C)cc4)cc3)nc2s1	none (no result: Giardia FBPA inh, Cycloheximide cs, Shiga toxin inh, LmPK inhibitor, RE007 growth inh)
CNCc1ccccc1OCC(=O)Nc1ccccc1	Cycloheximide cs 35.4, Shiga toxin inh 74.0
Cc1ccc(-n2c(=O)c3c(cnn3C)n(CC(=O)Nc3cccc(C)c3)c2=O)cc1	none (no result: Giardia FBPA inh, Cycloheximide cs, Shiga toxin inh, LmPK inhibitor, RE007 growth inh)
O=C(Nc1cccc(Cl)c1)OC1CN2CCC1CC2 (stereo not given)	Cycloheximide cs 25.6, Shiga toxin inh 55.6
Cc1ccc2oc(=O)c3cc(C(=O)Nc4ccc(F)cc4F)sc3c2c1	none (no result: Giardia FBPA inh, Cycloheximide cs, Shiga toxin inh, LmPK inhibitor, RE007 growth inh)
CCCN1C(=O)c2ccc(C(=O)NC3=NCCS3)cc2C1=O	Cycloheximide cs 15
COc1cccc(Nc2nc3ccc(C)cc3nc2-n2nc(C)cc2C)c1	none (no result: Giardia FBPA inh, Cycloheximide cs, Shiga toxin inh, LmPK inhibitor, RE007 growth inh)
CCOc1ccc2nc(N3CCN(C(=O)c4ccc(S(=O)(=O)CC)cc4)CC3)sc2c1	none (no result: Giardia FBPA inh, Cycloheximide cs, Shiga toxin inh, LmPK inhibitor, RE007 growth inh)
CCN(CC)C(=O)CCCSc1nnc(Nc2ccccc2F)s1	Cycloheximide cs 44.5, Shiga toxin inh 85.3
O=C(Nc1cc(Br)ccc1O)c1cc(-c2ccccc2)on1	Cycloheximide cs 14
O=C(Nc1ccccc1)c1ccc(-c2ccccc2)s1	Cycloheximide cs 39, Shiga toxin inh 100
Cc1ccc(C(=O)NC2=NCCS2)cc1	Cycloheximide cs 34, Shiga toxin inh 85 (no result: TbPYK inhibitor, RE007 growth inh)
O=C(N/N=C\c1cn[nH]c1-c1ccccc1)c1cccs1	Cycloheximide cs 40, Shiga toxin inh active
Cc1c(Br)c([N+](=O)[O-])nn1CC(=O)Nc1sc2c(c1C(=O)OC(C)C)CCCC2	Shiga toxin inh 123
O=C(Cc1cccs1)N/N=C\c1ccc([N+](=O)[O-])s1	none
Cc1ccc2c(COC(=O)c3ccccc3F)cc(=O)oc2c1	Cycloheximide cs 27, Shiga toxin inh 128
O=C(Cn1cnc2c(NCc3ccccc3)ncnc21)NCc1ccccn1	none (no result: Giardia FBPA inh, Cycloheximide cs, Shiga toxin inh, LmPK inhibitor)
CN(C)c1cccc(C(=O)NNC(=S)NC2CCCC2)c1	Cycloheximide cs 18.2
